Experimental findings from PubChem BioAssay AID687038 (Broad Institute, 2013) are described below.

Calls of active or inactive are those of the source.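 How the source made its calls: active means curve showing a falling signal whose half-maximal concentration is at most twice the top valid dose; inconclusive means flat curve with a moderate drop, or an unreliable fit; inactive means the rest.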

The nature of the experiment: miR-21 levels after miR-122 inhibitor treatment, dose response, selectivity assay for miR-122 inhibitor project, cell-based, Huh7, RT-qPCR, dry powder (AID 687038). The settings on record: Huh7 miR-21 levels, qRT-PCR, 48 h; series mostly up to 35 µM; relative miR-21 level (fold): at the top concentration. On the technique in general: In qPCR the cycle at which signal appears reflects the starting amount.
`C[C@H]1CN([C@@H](C)CO)C(=O)c2cc(-c3ccc(C#N)cc3)cnc2O[C@H]1CN(C)Cc1cncnc1`: the “relative miR-21 level (fold)” value was 0.821 fold (inactive).

Regarding `COc1cccc(C(=O)Nc2ccc3c(c2)C(=O)N(C)C[C@@H](OC)[C@@H](C)CN[C@@H](C)CO3)c1`, the “relative miR-21 level (fold)” value was 1.21 fold (inactive).

On to `CN1C(=O)c2cc(NC(=O)c3cccc(F)c3)ccc2OC[C@@H]2O[C@@H](CC(=O)O)CC[C@@H]21`, for which the “relative miR-21 level (fold)” value is 0.771 fold (inactive).

In the case of `C[C@@H]1CN([C@H](C)CO)S(=O)(=O)c2ccc(C#Cc3ccncc3)cc2O[C@H]1CN(C)C(=O)C1CCOCC1`, the “relative miR-21 level (fold)” value was 0.753 fold (inactive).

With `Cc1cccc(NC(=O)Nc2ccc3c(c2)C(=O)N(C)[C@@H]2CC[C@H](CC(=O)NCc4ccccc4Cl)O[C@H]2CO3)c1`, the “relative miR-21 level (fold)” value was 2.03 fold (inactive).

Turning to `CN(CC(=O)Nc1cccc(Cl)c1)S(=O)(=O)c1ccc2c(c1)n(C)c(=O)c(=O)n2C`, the “relative miR-21 level (fold)” value was 1.34 fold (inactive).

Take `C[C@H]1CN([C@@H](C)CO)C(=O)c2cc(-c3ccc(C#N)cc3)cnc2O[C@H]1CN(C)C(=O)Nc1ccc(C(F)(F)F)cc1`: the “relative miR-21 level (fold)” value was 0.659 fold (inactive).

Turning to `CN1C(=O)c2cc(NC(=O)c3cccc(F)c3)ccc2OC[C@H]2O[C@H](CC(=O)O)CC[C@@H]21`, the “relative miR-21 level (fold)” value was 0.751 fold (inactive).

As for `CO[C@@H]1CN(C)C(=O)c2cc(NC(=O)c3cccc(Oc4ccccc4)c3)ccc2OC[C@H](C)NC[C@@H]1C`, the “relative miR-21 level (fold)” value is 1.07 fold (inactive).

Regarding `C[C@@H]1CN([C@H](C)CO)S(=O)(=O)c2ccc(/C=C/c3ccccc3)cc2O[C@@H]1CN(C)C(=O)c1cccnc1`, the “relative miR-21 level (fold)” value is 0.881 fold (inactive).

As to `C[C@H](CO)N1C[C@H](C)[C@@H](CN(C)C(=O)C2CCOCC2)Oc2cc(C#Cc3ccncc3)ccc2S1(=O)=O`, the “relative miR-21 level (fold)” value was 0.591 fold (inactive).
